Hits are enriched below; roughly 8% of the tested compounds scored in any of these assays.
MCF10A rereplic = A quantitative high throughput screen for small molecules that induce DNA re-replication in MCF 10a normal breast cells | MCF 10A DNA re-replication, Hoechst nuclear intensity, 48 h | Potency, µM (doses to about 46.1 µM), most hits filed as activators | actives 2.9% (n = 350,000) | AID 624296, 2012; note: nearly all actives have a fitted effect of over 50% in size
HT1080NT lethal = qHTS for induction of synthetic lethality in tumor cells producing 2HG: qHTS for the HT-1080-NT fibrosarcoma cell line. actives 1.6% (n = 360,000). HT-1080-NT fibrosarcoma viability, CellTiter-Glo ATP luminescence, 48 h. Potency, µM (series often up to 46.1 µM), most hits filed as cytotoxic;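 note: NT is the 2HG producing partner of a matched IDH1 knockdown line; nearly all actives have a fitted effect of over 55% in size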
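Viability by CellTiter-Glo luminescence after 48 h compound exposure at 37C of HT-1080-NT cells (750/well, RPMI, 5% FBS). % activity scaled between DMSO wells and medium-only wells, then curve-fitted and categorized by curve class.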
HT1080 IDH1KD tx = qHTS for induction of synthetic lethality in tumor cells producing 2HG: qHTS for the HT-1080-IDH1KD cell line; HT-1080 IDH1 knockdown viability, ATP luminescence, 48 h; Potency, µM (top dose mostly 46.1 µM), actives largely listed as cytotoxic; actives 2% (n = 360,000); AID 686971, 2013
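In this qHTS, HT-1080 cells depleted of IDH1 are exposed for 48 h at 37 °C to compound titrations. Toxicity is scored from CellTiter-Glo luminescence, with DMSO as full viability and medium alone as none.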
KB-V1 MDR tox = qHTS assay for MDR1-selective chemotherapeutics: Primary screen using the drug-selected MDR subline cells KB-V1; Potency, µM (highest dose often 46.1 µM), most hits filed as cytotoxic; KB-V1 MDR cells viability, CellTiter-Glo, 72 h; actives 3.4% (n = 400,000); note: nearly all actives have a fitted effect of over 60% in size
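KB-V1 cells (P-gp-expressing MDR subline of KB-3-1) in phenol-red-free DMEM with 10% FBS were exposed to library compounds over a concentration series for 72 h at 37 degrees C. Viability read by CellTiter-Glo luminescence; concentration-effect curves fitted after normalization.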
SW480 rerep = A quantitative high throughput screen for small molecules that induce DNA re-replication in SW480 colon adenocarcinoma cells; SW480 DNA re-replication, Hoechst DNA content imaging, 48 h; Potency, µM (highest dose often 46.1 µM), hits mostly activators; actives 1.8% (n = 340,000); note: nearly all actives have a fitted effect of over 55% in size
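Image-based read-out: total Hoechst fluorescence of nuclei (405 nm excitation, 500-530 nm emission), with hits raising the fraction of high-intensity nuclei. SW480 colon cells incubated 48 hr with compounds at 37 C.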
KB-3-1 cytotox = qHTS assay for MDR1-selective chemotherapeutics: Primary screen using the parental adenocarcinoma cell KB-3-1 | KB-3-1 viability, CellTiter-Glo ATP luminescence, 72 h | Potency, µM (top dose mostly 46.1 µM), actives largely listed as cytotoxic | actives 1.4% (n = 400,000) | AID 1347075, 2019; note: nearly all actives have a fitted effect of over 60% in size
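Parental KB-3-1 adenocarcinoma cells in phenol-red-free DMEM with 10% FBS were pin-treated with compounds at several concentrations, incubated 72 h at 37 °C, and viability read by CellTiter-Glo luminescence; concentration-effect curves were fitted after normalization.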
Hits are given with their value; 0 = inactive; ? = inconclusive; - = not tested or not shown; ! = not active in a repeat; [ ] = dose if it differs, or a comment. Calls come from the whole dose curve; as a rule, active = well fitted curve in the direction sought with a large enough effect; inconclusive = small, poorly fitted or top-dose-only effect, or another doubt; inactive = no such curve, though single readings can be large; an effect the other way counts as inactive or inconclusive.

SMILES	MCF10A rereplic	HT1080NT lethal	HT1080 IDH1KD tx	KB-V1 MDR tox	SW480 rerep	KB-3-1 cytotox
Cc1csc2nc(COC(=O)CNC(=O)c3ccccc3Cl)cc(=O)n12	-	-	-	0	-	0
Cc1nc(-c2ccc(F)cc2)c(CC(=O)N(C)CC(=O)Nc2ccccc2Cl)s1	0	0	0	3.7µM	0	0
Cc1ccc(C(C)n2cc(C(=O)NCc3cccnc3)nn2)cc1 (stereo not given)	0	0	0	15µM	0	0
CCc1cccc(C)c1NC(=O)c1nc2ccccc2nc1N1CCCCC1	-	-	-	0	-	0
COc1ccc(CNC(=O)COC(=O)c2ccccc2OCC(=O)Nc2ccc(SC(F)F)cc2)cc1	0	0	0	0	10µM	?
CCc1ccc(C2=NNC(=Nc3cccc(S(=O)(=O)N(C)C)c3)SC2)cc1	?	21µM	?	?	21µM	?
CCOc1ccc(CNC(=O)Cn2ccc3cc(S(=O)(=O)N4CCCCCC4)ccc32)cc1	0	0	0	0	0	?
Cn1c(=NC(=O)CN2C(=O)C3CC=CCC3C2=O)sc2ccccc21 (stereo not given)	0	0	0	5.2µM!	0	0
O=[N+]([O-])c1ccc2c(c1)c1ccccc1n2CCO	?	?	?	8.2µM	?	?
COc1ccccc1CNC(=O)CN1C(=O)COc2ccc(S(=O)(=O)Nc3ccccc3)cc21	-	-	-	0	-	0
COc1ccc(C(=O)C(CCC(CNC(C)(C)C)C(=O)c2ccc(OC)cc2)CNC(C)(C)C)cc1 (stereo not given)	5.8µM	?	4.6µM	?	2.9µM	?
O=C(NCc1cccc(Cl)c1)c1ccc2c(c1)nc1n2CCOC1	-	-	-	0	-	0
Cc1nc(-c2ccc(F)cc2)c(CC(=O)N(C)CC(=O)Nc2ccc(Cl)c(C(F)(F)F)c2)s1	?	?	16µM	0	?	0
O=C(NCC1CCCO1)C(C(=O)c1ccccc1)n1ccccc1=O (stereo not given)	0[0.0737 µM]	0	0	?	0	0
O=C(NCc1ccco1)c1csc(Nc2ccccc2Cl)n1	?	0	0	?	0	0
Cc1ccc(C(=O)O/N=C(\N)c2ccccn2)c(C)c1	7.3µM	16µM	15µM	?	?	?
COc1ccccc1-n1c(SCC(=O)NCC2CCCO2)nc2c([nH]c3ccccc32)c1=O (stereo not given)	0	0	0	0	0	0
CCc1nc2ccc(C(=O)NCCCN3CCCC3=O)cn2c1N(C)C(=O)Nc1ccccc1OC	-	0	0	0	-	0
O=C(Nc1c(S(=O)(=O)c2ccc(Cl)cc2)csc1Br)c1ccccc1Cl	0	0	0	0	0	0
CCOC(=O)c1c(C)c(C(=O)NCCc2ccc(OC)cc2)c(C)n1CC	-	-	-	0	-	0
COc1ccccc1N(C)S(=O)(=O)c1ccc(Cl)c(C(=O)NC2=NCCS2)c1	0	0	0	?	0	0
O=C1CCC/C(=N\NC(=O)c2ccc(COc3cccc4cccnc34)cc2)C1	?	0	0	0	0	0
COC(=O)C(Cc1cnc(Cl)s1)(C(=O)OC)c1ccc([N+](=O)[O-])cc1[N+](=O)[O-]	0	0	0	?	0[9.22 µM]	?
COc1ccc(/C=C2\SC(=N)N(c3nccs3)C2=O)cc1OC	10µM	?	?	0	12µM	?
Cc1ccc(NC(=O)COc2ccc3oc4c(c3c2)CCCC4)c(C)c1	-	-	-	?	-	0
SMILES	MCF10A rereplic	HT1080NT lethal	HT1080 IDH1KD tx	KB-V1 MDR tox	SW480 rerep	KB-3-1 cytotox
COc1ccc(CCn2cc3c(c2-c2ccccc2Br)c(=O)n(C)c(=O)n3C)cc1OC	-	-	-	0	-	0
CCOC(=O)C1CCCN(S(=O)(=O)c2cc(OCC(=O)NC3CCCCC3)c(C)cc2Cl)C1 (stereo not given)	0	0	0	16.4µM	0	0
COc1ccc(CNC(=O)C[C@H]2C(=O)N(Cc3ccc(OC)cc3)C[C@@H]2Cc2ccccc2)cc1	0	0	0	13µM!	0	0
CC(=O)c1cccc(-c2ccnc3c2CC(C(=O)NCc2ccccc2)O3)c1 (stereo not given)	-	?	?	0	-	?
Cc1cccc(NC(=O)C2CCN(S(=O)(=O)c3cccc4nsnc34)CC2)n1	0	0	0	0	0	0
Cc1ccc(NC(=O)CCN2CC(C)OC(C)C2)cc1C (stereo not given)	0	0	0	0	0	0
Cc1cc(CSc2ccccc2)ccc1NC(=O)c1ccc(Cl)c([N+](=O)[O-])c1	18.4µM	0	0	0	0	0
CCc1cc(C(=O)Nc2cc(S(=O)(=O)N(C)C)ccc2C)sc1C	0	0	0	9.2µM	0	0
Cc1cc(=O)n2c3ccccc3n(CC(O)CN3CCC(C)CC3)c2c1C#N (stereo not given)	0	0	0	0	1.3µM	0
Cc1cc(N2CCN(C)CC2)nc2ccc(NC(=S)N3CCCCCC3)cc12	?	0	0	0	0	0
CCCCNc1ncnc2c1nnn2Cc1ccccc1Cl	?	0	0	0	0	0
CCOC(=O)c1c(C)oc2nc(C)nc(NCC3CCN(Cc4ccccc4C)CC3)c12	-	-	-	0	-	0
CC(=O)Nc1ccc(NS(=O)(=O)c2ccc(CN3C(=O)c4cccnc4C3=O)cc2)cc1	0	0	0	0	0	0
COc1ccc(Cn2ccc3nc(C)c(C(=O)Nc4ccc(OC)cc4)cc3c2=O)cc1	-	-	-	0	-	?
N#Cc1cccc(S(=O)(=O)N2CCN(S(=O)(=O)c3ccc4c(c3)OCCO4)CC2)c1	-	-	-	0	-	0
CC[C@]12CCCN3CCc4c(n(c5ccccc45)C(=O)C1)[C@@H]32	?	?	0	4.1µM	13µM	?
Nc1nonc1-n1nnc(C(=O)N/N=C/c2cccc(Cl)c2Cl)c1CN1CCCC1	?	0	0	0	21µM	0
COc1ccc(-c2cc3c(=O)n(CC(=O)NCCCN4CCN(Cc5ccccc5)CC4)ncn3n2)cc1	0	0	0	0	0	0
COC(=O)c1cc(C(=O)OCC(=O)NNC(=O)c2cccs2)cc([N+](=O)[O-])c1	0	0	?	0	2.91µM	0
CC(C)c1c(C(=O)N/N=C/c2ccccc2OCc2c(F)cccc2Cl)nnn1-c1nonc1N	?	0	?	16µM	9.2µM	0
O=S1(=O)N=C(N(CCO)/N=C/c2ccc(Br)cc2)c2ccccc21	0	0	0	0	0	0
CC(NC(=O)c1ccc(Cl)cc1)C(=O)NC1=NCCS1 (stereo not given)	0	0	0	0	0	0
CC(=O)[C@@H]1[C@@H](C(=O)c2ccc(C)cc2)[C@]2(C(=O)Nc3ccccc32)[C@H]2C=Cc3cc(F)ccc3N12	16µM	?	?	?	?	?
COc1cc(CNCc2ccccn2)ccc1OCc1ccc(Cl)cc1Cl	0	23µM	21µM	?	?	?
CC(=O)NCCc1nc2ccccc2n1CCCCOc1ccc(Cl)cc1	-	-	-	0	-	0
O=C(Nc1nc(-c2cccs2)c(-c2cccs2)s1)C1(c2ccccc2)CC1	21µM	0	0	18µM	0	0
Cc1cccc(-c2nc3c(c(SCC(=O)N4CCOCC4)n2)Cc2c(CO)cnc(C)c2O3)c1	0	?	?	0	0	14.6µM
